Measurements published in the supplement of paper PMC7156485.
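Note: TDF is a line of transformed human dermal fibroblasts of mesenchymal origin.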

Each molecule was assayed on TDF (assay: H1.0 immunofluorescence intensity relative to DMSO (% of DMSO); higher = stronger H1.0 induction, active = 120 or more). Settings: concentration: 10 µM; 24 h.
Summary of the method: (§1)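 HCC1569 and TDF cells (800 per well, 384-well plates, RPMI with 10% FBS) were treated with compounds at 10 µM for 24 h at 37 °C, in triplicate. Cells were fixed in 3.7% formaldehyde and stained with a rabbit anti-H1.0 antibody, an AlexaFluor 647 secondary and DAPI; six fields per well were imaged at ×10. H1.0 nuclear intensity or cell number is expressed as percent of the plate DMSO control, taking the median of replicates. HCC1569 values were smoothed for positional effects.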
`O=C([O-])CCC(NC(=O)c1ccccc1C(=O)[O-])C(=O)[O-].[Na+].[Na+].[Na+]` [Phthalamoyl-L-glutamic acid trisodium] was tested, and the H1.0 immunofluorescence intensity was 89.2 (inactive). In the case of `CCCCCCCCCCCCCCCCC(=O)O` [Heptadecanoic acid], the H1.0 immunofluorescence intensity is reported as 103 (inactive). `COc1ccccc1OCC(O)CN1CCN(CC(=O)Nc2c(C)cccc2C)CC1.Cl.Cl` (stereo unspecified) [Ranolazine.2HCl] was tested, and the H1.0 immunofluorescence intensity was 94.2 (inactive). With `Cl.NCCCCC(=O)O` [5-Aminovaleric acid hydrochloride] the H1.0 immunofluorescence intensity was 96.1 (inactive). With `COc1cc2c(CCNC(C)=O)c[nH]c2cc1O` [6-Hydroxymelatonin] the H1.0 immunofluorescence intensity was 91.4 (inactive). With `Cn1cnc2cc3c(Nc4cccc(Br)c4)ncnc3cc21` the H1.0 immunofluorescence intensity was 79.6 (inactive). `CCC1(C)CC(=O)NC1=O` (stereo unspecified) [Ethosuximide] was tested, and the H1.0 immunofluorescence intensity was 94.1 (inactive). `COc1cc(NC(C)CCCN)c2ncccc2c1` (stereo unspecified) [Primaquine] was tested, and the H1.0 immunofluorescence intensity was 96.2 (inactive). For `CCC12CCCN3CCc4c(n(c5ccccc45)C(=O)C1)C32` (single isomer, unassigned; (-)) [(-)-Eburnamonine], the H1.0 immunofluorescence intensity was 118 (inactive). For `Br.Br.N=C(N)SCCN` [2-(2-Aminoethyl)isothiourea dihydrobromide], the H1.0 immunofluorescence intensity was 96.9 (inactive).

The molecules below were run on HCC1569 (assay: H1.0 immunofluorescence intensity relative to DMSO (% of DMSO); higher = stronger H1.0 induction, active = 140 or more). Settings: concentration: 10 µM; 24 h.
Summary of the method: as §1
In the case of `CCCCCCCCCCCCCCCC(=O)O` [Hexadecanoic acid], the H1.0 immunofluorescence intensity is reported as 97.9 (inactive). For `COc1c(O)cc(O)c2c(=O)cc(-c3ccccc3)oc12` [Wogonin], the H1.0 immunofluorescence intensity was 85.8 (inactive). `OC1C=C2CCN3Cc4cc5c(cc4C(C1O)C23)OCO5` (stereo unspecified) [Lycorine] was tested, and the H1.0 immunofluorescence intensity was 180 (active). For `CC1CN(c2c(F)c(N)c3c(=O)c(C(=O)O)cn(C4CC4)c3c2F)CC(C)N1` (stereo unspecified) [Sparfloxacin], the H1.0 immunofluorescence intensity was 106 (inactive). `CN(C)CCOC(c1ccccc1)c1ccccc1.Cl` [Diphenhydramine.HCl] was tested, and the H1.0 immunofluorescence intensity was 107 (inactive). With `CC12CCC3c4ccc(O)cc4CC(CCCCCCCCCS(=O)CCCC(F)(F)C(F)(F)F)C3C1CCC2O` (stereo unspecified) [Fulvestrant] the H1.0 immunofluorescence intensity was 110 (inactive). For `CCC=CCC=CCC=CCCCCCCCCCC(=O)O` [Eicosatrienoic acid], the H1.0 immunofluorescence intensity was 99.5 (inactive). `CCC1(O)CC2CN(CCc3c([nH]c4ccccc34)C(C(=O)OC)(c3cc4c(cc3OC)N(C)C3C(O)(C(=O)OC)C(OC(C)=O)C5(CC)C=CCN6CCC43C65)C2)C1.O=S(=O)(O)O` (stereo unspecified) [Vinblastine sulfate] was tested, and the H1.0 immunofluorescence intensity was 131 (inactive). In the case of `CNc1nc(-c2ccc3c(N)n[nH]c3c2)cc(N2C[C@@H](C(=O)NC3CCCCC3)CC[C@H]2C)n1`, the H1.0 immunofluorescence intensity is reported as 161 (active). With `CC1(C)C(=O)N(CCN2CCC(C(=O)c3ccc(F)cc3)CC2)c2ccccc21.Cl` [LY-310,762 hydrochloride] the H1.0 immunofluorescence intensity was 95.7 (inactive). With `CC(C)=CCC(OC(=O)C=C(C)C)C1=CC(=O)c2c(O)ccc(O)c2C1=O` (stereo not drawn) [Shikonin beta,beta-dimethylacrylate] the H1.0 immunofluorescence intensity was 114 (inactive). For `CN1Cc2c(N)cccc2C(c2ccccc2)C1.O=C(O)C=CC(=O)O` (stereo unspecified) [Nomifensine maleate], the H1.0 immunofluorescence intensity was 101 (inactive). In the case of `Brc1c(Br)c(Br)c2[nH]cnc2c1Br` [4,5,6,7-tetrabromo-1H-benzimidazole], the H1.0 immunofluorescence intensity is reported as 103 (inactive). `C[N+]1(C)C2CC(OC(=O)C(O)(c3cccs3)c3cccs3)CC1C1OC12.[Br-]` (stereo unspecified) [Tiotropium Bromide] was tested, and the H1.0 immunofluorescence intensity was 114 (inactive). `CCOC(=O)C1=C(COCCN)NC(C)=C(C(=O)OC)C1c1ccccc1Cl` (stereo unspecified) [Amlodipine] was tested, and the H1.0 immunofluorescence intensity was 106 (inactive). With `CCCCCCCCCCCCCC=CC(O)C(CO)NC(=O)CCCCCCC` (stereo unspecified) [C8 Ceramide] the H1.0 immunofluorescence intensity was 99.8 (inactive). In the case of `CCN(CC)CCCCNc1ncc2cc(-c3c(Cl)cccc3Cl)c(NC(=O)NC(C)(C)C)nc2n1`, the H1.0 immunofluorescence intensity is reported as 115 (inactive). For `COc1ccccc1NC(=O)Nc1nc(-c2cccnc2)nc2ccccc12`, the H1.0 immunofluorescence intensity was 104 (inactive). In the case of `NC(C(=O)O)C(O)C(=O)O` (racemic) [DL-threo-beta-hydroxyaspartic acid], the H1.0 immunofluorescence intensity is reported as 95.9 (inactive). `N#CC(=Cc1c[nH]c2ccccc12)C(=O)c1ccc(O)c(O)c1` [Tyrphostin AG 808] was tested, and the H1.0 immunofluorescence intensity was 122 (inactive). `O=C(C=Cc1ccc(O)c(O)c1)c1ccc(O)cc1O` [Butein] was tested, and the H1.0 immunofluorescence intensity was 133 (inactive).
